This is part of a sample that, as a whole, favours compounds with a hit. Of some 79,000 tested, about 15% had one in any assay. Active and inactive are the calls of the source. Cut-off read from the data, not from the text of the source: active = growth inhibition above about 70%; inactive = the rest.
Key:
[1] = NCI Yeast Anticancer Drug Screen. Data for the rad52 strain (AID 147);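 note: 0% = growth of vehicle-treated control cultures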; conditions: S. cerevisiae rad52 mutant growth inhibition, hits give high values
Method in brief: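 Here a repair-compromised yeast strain receives each compound; its growth is then quantified and normalised to vehicle-only controls.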

[2] = NCI Yeast Anticancer Drug Screen. Data for the wt1 strain (AID 149);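 note: 0% = growth of vehicle-treated wt1 cultures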; conditions: S. cerevisiae wt1 strain (SPY 50644) growth inhibition, hits give high values
Method in brief: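 The wt1 strain was treated with compounds, and growth was compared with vehicle-treated cultures to give inhibition.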

[3] = NCI Yeast Anticancer Drug Screen. Data for the rad50EPP+ strain (AID 151);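 note: 0% = growth of vehicle-treated control cultures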; conditions: S. cerevisiae rad50 mutant strain, hits give high values
Method in brief: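 Read-out is yeast growth inhibition relative to vehicle; cells used were the rad50EPP+ strain.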

[4] = NCI Yeast Anticancer Drug Screen. Data for the mgt1 strain (AID 153); conditions: S. cerevisiae mgt1 mutant growth inhibition, hits give high values
Method in brief: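 Measured: inhibition of mgt1 yeast growth by compound, normalized to vehicle-treated cultures.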

[5] = NCI Yeast Anticancer Drug Screen. Data for the rad50 strain (AID 155);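 note: 0% = growth of vehicle-only cultures of the same strain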; conditions: S. cerevisiae rad50 strain growth inhibition, hits give high values
Method in brief: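 Cells are treated with compound, grown, and their growth is then scored against vehicle-only cultures of the same repair-deficient yeast strain.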

[6] = NCI Yeast Anticancer Drug Screen. Data for the mec2-1 strain (AID 157); conditions: S. cerevisiae mec2-1 strain, hits give high values
Method in brief: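 Using mec2-1 yeast: add compound, measure growth, express inhibition versus vehicle-treated cultures.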

[7] = NCI Yeast Anticancer Drug Screen. Data for the rad14 strain (AID 159);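 note: 0% = growth of vehicle-treated control cultures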; conditions: S. cerevisiae rad14 strain growth inhibition, hits give high values
Method in brief: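 Readout: yeast growth inhibition, referenced to vehicle-only cultures. Strain bears a defined alteration in DNA damage repair.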

[8] = NCI Yeast Anticancer Drug Screen. Data for the sgs1 mgt1 strain (AID 161);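 note: 0% = growth of cultures given vehicle only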; conditions: S. cerevisiae sgs1 mgt1 strain, hits give high values
Method in brief: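 Yeast cells carrying a defined DNA-repair defect were exposed to test compounds. Growth inhibition was measured relative to vehicle-treated controls.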

[9] = NCI Yeast Anticancer Drug Screen. Data for the CLN2oe strain (AID 163);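 note: 0% = growth of vehicle-only control cultures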; conditions: S. cerevisiae CLN2oe strain, hits give high values
Method in brief: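 Whole-cell yeast growth assay. A strain engineered for altered cell-cycle control received compound, and inhibition relative to vehicle-treated cultures was recorded.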

[10] = NCI Yeast Anticancer Drug Screen. Data for the cln2 rad14 strain (AID 165);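 note: 0% = growth equal to vehicle treated cultures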; conditions: S. cerevisiae cln2 rad14 strain, hits give high values
Method in brief: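 Yeast strain cln2 rad14, bearing defects in cell cycle control and DNA repair, serves as the test system; values reflect growth inhibition compared with vehicle.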

[11] = NCI Yeast Anticancer Drug Screen. Data for the bub3 strain (AID 167); conditions: S. cerevisiae bub3 mutant strain, hits give high values
Method in brief: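 Part of a panel of yeast mutants defective in DNA damage repair or cell cycle regulation. Each strain is grown with compound, and inhibition is calculated relative to solvent-treated cultures.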

[12] = NCI Yeast Anticancer Drug Screen. Data for the wt2 strain (AID 169);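 note: 0% = growth of vehicle-treated yeast cultures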; conditions: S. cerevisiae wt2 strain growth inhibition, hits give high values
Method in brief: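 Treated yeast vs. vehicle-treated yeast: growth inhibition determined.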

[13] = NCI Yeast Anticancer Drug Screen. Data for the mlh1 strain (AID 171);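 note: 0% = growth of vehicle-treated control cultures of the same strain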; conditions: S. cerevisiae mlh1 strain growth inhibition, hits give high values
Method in brief: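 A yeast strain with a defined genetic lesion serves as the test organism. Cultures receive compound or vehicle, and growth is measured.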

[14] = NCI Yeast Anticancer Drug Screen. Data for the sgs1 strain (AID 173);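 note: 0% = growth of vehicle-only control cultures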; conditions: S. cerevisiae sgs1 mutant, hits give high values
Method in brief: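 A genetically defined yeast mutant is incubated with the test compound, and its growth is compared to that of the same strain given vehicle.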

[15] = NCI Yeast Anticancer Drug Screen. Data for the mlh1 rad18 strain (AID 175); conditions: S. cerevisiae mlh1 rad18 strain growth inhibition, hits give high values
Method in brief: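 Steps: expose repair-defective yeast to compound; measure growth; express inhibition against vehicle-treated controls.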

[16] = NCI Yeast Anticancer Drug Screen. Data for the rad18 strain (AID 177); conditions: S. cerevisiae rad18 mutant growth inhibition, hits give high values
Method in brief: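 Measured value is growth inhibition of a yeast strain bearing a DNA repair alteration, referenced to vehicle-treated cells.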

[17] = at 5.0 µM (retest, dose inferred, filed as 0.5)
[18] = at 50.0 µM (retest, dose inferred, filed as 5.0)

Measured: growth inhibition

N#C/C(=C/N1C(=O)/C(=C/c2ccc([N+](=O)[O-])cc2)SC1=S)c1nc2ccccc2s1
active: [1]; at 100.0 µM 77% | [3]; at 33.0 µM 86% | [3]; at 100.0 µM 87% | [5]; at 50.0 µM 87.3% | [5]; at 100.0 µM 79% | [6]; at 50.0 µM 81.7% | [7]; at 100.0 µM 84% | [8]; at 50.0 µM 85.6% | [11]; at 50.0 µM 86% | [12]; at 100.0 µM 75% | [13]; at 100.0 µM 82% | [14]; at 100.0 µM 82% | [15]; at 50.0 µM 87.8% | [16]; at 100.0 µM 82%
inactive: [1]; at 1.2 µM 5% | [1]; at 3.7 µM 9% | [1]; at 11.0 µM 18% | [1]; at 33.0 µM 36% | [2]; at 1.2 µM 4% | [2]; at 3.7 µM 5% | [2]; at 11.0 µM 7% | [2]; at 33.0 µM 18% | [2]; at 100.0 µM 59% | [3]; at 1.2 µM 19% | [3]; at 3.7 µM 45% | [3]; at 11.0 µM 69% | [4]; at 1.2 µM 1% | [4]; at 3.7 µM 3% | [4]; at 11.0 µM 5% | [4]; at 33.0 µM 11% | [4]; at 100.0 µM 66% | [5]; at 1.2 µM -2% | [5]; at 3.7 µM -6% | [5]; [17] -4% | [5]; at 11.0 µM 0% | [5]; at 33.0 µM 40% | [5]; [18] 23% | [6]; at 1.2 µM 9% | [6]; at 3.7 µM 11% | [6]; [17] -1% | [6]; at 11.0 µM 18% | [6]; at 33.0 µM 34% | [6]; [18] 16% | [6]; at 100.0 µM 67% | [7]; at 1.2 µM 3% | [7]; at 3.7 µM 4% | [7]; at 11.0 µM 13% | [7]; at 33.0 µM 40% | [8]; [17] 7% | [8]; [18] 48% | [9]; at 1.2 µM 8% | [9]; at 3.7 µM -1% | [9]; at 11.0 µM 3% | [9]; at 33.0 µM 16% | [9]; at 100.0 µM 55% | [10]; [17] -16% | [10]; [18] 30% | [10]; at 50.0 µM 61.1% | [11]; at 1.2 µM -2% | [11]; at 3.7 µM 4% | [11]; [17] -18% | [11]; at 11.0 µM 9% | [11]; at 33.0 µM 26% | [11]; [18] 34% | [11]; at 100.0 µM 63% | [12]; at 1.2 µM 1% | [12]; at 3.7 µM 4% | [12]; at 11.0 µM 8% | [12]; at 33.0 µM 31% | [13]; at 1.2 µM 5% | [13]; at 3.7 µM 6% | [13]; at 11.0 µM 13% | [13]; at 33.0 µM 37% | [14]; at 1.2 µM 11% | [14]; at 3.7 µM 18% | [14]; at 11.0 µM 30% | [14]; at 33.0 µM 61% | [15]; [17] 13% | [15]; [18] 55% | [16]; at 1.2 µM 19% | [16]; at 3.7 µM 33% | [16]; at 11.0 µM 48% | [16]; at 33.0 µM 69%

O=C1C=CC(=O)N1c1ccc(N2C(=O)C=CC2=O)cc1
active: [1]; at 3.7 µM 93% | [1]; at 11.0 µM 100% | [1]; at 33.0 µM 100% | [1]; at 100.0 µM 99% | [2]; at 3.7 µM 95% | [2]; at 11.0 µM 100% | [2]; at 33.0 µM 100% | [2]; at 100.0 µM 98% | [3]; at 11.0 µM 85% | [3]; at 33.0 µM 99% | [3]; at 100.0 µM 99% | [4]; at 3.7 µM 102% | [4]; at 11.0 µM 100% | [4]; at 33.0 µM 100% | [4]; at 100.0 µM 98% | [5]; at 3.7 µM 97% | [5]; at 11.0 µM 100% | [5]; at 33.0 µM 100% | [5]; [18] 73% | [5]; at 50.0 µM 92.2% | [5]; at 100.0 µM 99% | [6]; at 3.7 µM 101% | [6]; at 11.0 µM 100% | [6]; at 33.0 µM 100% | [6]; [18] 82% | [6]; at 50.0 µM 94.4% | [6]; at 100.0 µM 99% | [7]; at 3.7 µM 101% | [7]; at 11.0 µM 100% | [7]; at 33.0 µM 100% | [7]; at 100.0 µM 99% | [8]; [18] 100% | [8]; at 50.0 µM 93.5% | [10]; [18] 100% | [10]; at 50.0 µM 92.3% | [11]; at 3.7 µM 96% | [11]; at 11.0 µM 100% | [11]; at 33.0 µM 100% | [11]; [18] 99% | [11]; at 50.0 µM 92.8% | [11]; at 100.0 µM 99% | [12]; at 3.7 µM 91% | [12]; at 11.0 µM 99% | [12]; at 33.0 µM 100% | [12]; at 100.0 µM 98% | [13]; at 3.7 µM 99% | [13]; at 11.0 µM 100% | [13]; at 33.0 µM 100% | [13]; at 100.0 µM 99% | [14]; at 3.7 µM 99% | [14]; at 11.0 µM 99% | [14]; at 33.0 µM 100% | [14]; at 100.0 µM 99% | [15]; [18] 75% | [15]; at 50.0 µM 92.5% | [16]; at 3.7 µM 90% | [16]; at 11.0 µM 100% | [16]; at 33.0 µM 100% | [16]; at 100.0 µM 99%
inactive: [1]; at 1.2 µM 43% | [2]; at 1.2 µM 33% | [3]; at 1.2 µM 3% | [3]; at 3.7 µM 49% | [4]; at 1.2 µM 60% | [5]; at 1.2 µM 32% | [5]; [17] 44% | [6]; at 1.2 µM 46% | [6]; [17] 39% | [7]; at 1.2 µM 17% | [8]; [17] -16% | [10]; [17] 47% | [11]; at 1.2 µM 48% | [11]; [17] 19% | [12]; at 1.2 µM 9% | [13]; at 1.2 µM 49% | [14]; at 1.2 µM 41% | [15]; [17] 37% | [16]; at 1.2 µM 46%

From PubChem BioAssay (NCI)
